Measured values published in PubChem BioAssay AID1209 (Sanford-Burnham Center for Chemical Genomics, 2008).
The whole screen tested about 190,000 compounds, of which about 810 (0.43%) were called active. Cut-off read from the data, not from the text of the source: active = inhibition above about 50%; inactive = the rest. Shown is part of a subset that was picked to be rich in actives.

Target: Mannose-6-phosphate isomerase (Homo sapiens) (UniProt P34949)
Experiment: MPI enzyme activity inhibition – biochemical, fluorescence intensity, coupled assay, primary screen (AID 1209);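 note: plate controls were DMSO vehicle for no effect and wells lacking substrate for full effect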
Details: purified PMI enzyme, at 20 µM, stronger effect = higher value

Chain of Mannose-6-phosphate isomerase (Homo sapiens) (P34949 whole entry, looked up): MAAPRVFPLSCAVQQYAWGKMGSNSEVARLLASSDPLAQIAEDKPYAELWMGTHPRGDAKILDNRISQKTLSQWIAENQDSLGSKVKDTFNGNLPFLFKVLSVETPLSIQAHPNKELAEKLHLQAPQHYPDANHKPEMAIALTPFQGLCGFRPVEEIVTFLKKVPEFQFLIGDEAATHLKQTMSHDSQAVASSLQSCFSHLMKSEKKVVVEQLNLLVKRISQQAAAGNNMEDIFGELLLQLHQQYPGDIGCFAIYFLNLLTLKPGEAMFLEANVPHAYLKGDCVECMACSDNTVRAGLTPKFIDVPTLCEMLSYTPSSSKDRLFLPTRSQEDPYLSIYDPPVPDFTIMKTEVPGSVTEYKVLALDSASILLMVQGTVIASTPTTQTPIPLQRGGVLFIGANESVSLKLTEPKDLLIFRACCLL

Compound	inhibition
COC(=O)Cc1cn(-c2ncc(C(F)(F)F)cc2Cl)c2ccccc12	1.6% (inactive)
c1cc(-c2ccncc2)ccn1	-8.5% (inactive)
CC(C)CC(C(=O)NC1CCCCC1)N(Cc1cccs1)C(=O)c1snc(C(N)=O)c1N (configuration not stated)	101% (active)
CCOc1ccccc1-c1c2cc(O)c(=O)cc-2oc2cc(O)c(O)cc12	46.2% (inactive)
O=C(CSC(=S)N1CCCC1)c1cc(Br)cc(Br)c1O	33.3% (inactive)
CCOC(=O)c1sc(NC(=O)CSc2nnc(Cc3ccccc3)o2)c(C#N)c1C	72.4% (active)
O=C(NCc1cn2ccccc2n1)c1ccccc1	-15.8% (inactive)
COc1ccc(Cl)cc1N/C(N)=N/c1nc(CSc2ccc(C)cc2)cc(=O)[nH]1	3.7% (inactive)
O=C(NC1CCCCC1)C(=S)N1CCOCC1	10.9% (inactive)
c1ccc(Cc2nnc3sc(-c4cccs4)nn23)cc1	8.2% (inactive)
COc1cccc(NC(=O)C2CC(=O)n3cnnc3S2)c1 (configuration not stated)	51.1% (active)
CCOC(=O)c1c(C)oc2c1c(C(c1ccncc1)N1CCOCC1)c(O)c1ccccc12 (configuration not stated)	21% (inactive)
CCc1ccccc1NC1c2ccccc2C(=O)N1c1cc(C)ccn1 (configuration not stated)	-2.8% (inactive)
COc1ccc2c(c1)CCc1sc(NC(=O)c3ccco3)nc1-2	31.4% (inactive)
Cc1cc(C)cc(OCC(=O)Nc2cccc(-c3nc4ncccc4o3)c2)c1	-1% (inactive)
CCOc1ccccc1NC(=O)CCS(=O)(=O)c1cccc2nonc12	0.7% (inactive)
Cc1cc2c(cc1C)N(C(=O)CSc1nncn1C)C(C)(C)c1ssc(=S)c1-2	10.4% (inactive)
O=C(CCc1nnc(COc2ccccc2)o1)NCc1ccc(Cl)s1	5.4% (inactive)
COc1ccc(OC)c2c(C)cc(NCCN3CCOCC3)nc12	11.7% (inactive)
Cc1ccc(-n2nnc3c(=O)n(Cc4ccccn4)cnc32)cc1C	-5.8% (inactive)
O=C(N1CCCCCC1)n1c(Cc2ccccc2)nc2ccccc21	-0.4% (inactive)
O=C1CCc2cc(S(=O)(=O)N3CCN(c4ccccc4F)CC3)ccc2N1	6% (inactive)
c1ccc(C2COC(c3cccs3)=N2)cc1 (configuration not stated)	9.4% (inactive)
CCn1nc(CC(=O)Nc2nnc(CC(=O)N3CCCCC3)s2)c2ccccc2c1=O	4.6% (inactive)
COc1ccc(NC(=O)C2(c3ccccc3)CCCC2)cc1	18.9% (inactive)

Compound	inhibition
COc1ccc(NC(=O)c2ccc3c(c2)NC(=O)CS3)cc1S(=O)(=O)Nc1ccc(Br)cc1	54.5% (active)
CCn1nc(CC(=O)Nc2nnc(CC(=O)N3CCOCC3)s2)c2ccccc2c1=O	5.5% (inactive)
c1cc2c3c(cccc3c1)C(N1CCCCCC1)=N2	15.8% (inactive)
CC1CCCN(C(=S)SCC(=O)O)C1 (configuration not stated)	0.8% (inactive)
Cc1cc(C(=O)N2CCCC(C(=O)c3cccc4ccccc34)C2)nc(C)n1 (configuration not stated)	6.1% (inactive)
CCOc1ccc(CCNC(=O)COC(=O)c2cccc(OC)c2O)cc1OCC	5.3% (inactive)
CC1(C)C(=O)C2(CCCCC2)C(=O)OC1c1cccn1-c1ccc([N+](=O)[O-])cc1 (configuration not stated)	2.5% (inactive)
Nc1ccc2c(c1)OC1(CCCCC1)O2	55.6% (active)
O=C(O)c1ccc2nc(-c3ccccc3)sc2c1	-10.7% (inactive)
O=C(NC(=S)Nc1cccc2cnccc12)c1ccccc1	22.7% (inactive)
CC(C)OC(=O)c1cccc(C(=O)O)n1	21.8% (inactive)
O=c1[nH]c(-c2ccccn2)nc2ccccc12	19.5% (inactive)
Cc1ccc(SCCC(=O)NCCSCc2ccco2)cc1	7.9% (inactive)
CCOC(=O)c1c(C2COc3ccccc3O2)csc1N (configuration not stated)	19.8% (inactive)
CCOC(=O)C1=C(C)Nc2ccccc2N=C1NC(=O)/C=C/c1ccc(OC)cc1OC	19.3% (inactive)
COCC(=O)N(C)c1nnc(-c2cnccn2)s1	-3.9% (inactive)
Brc1ccc(-c2nnc3sc(CN4CCC5(CC4)OCCO5)cn23)cc1	7.3% (inactive)
CCc1ccc(C(=O)COC(=O)CNC(=O)c2ccco2)cc1	-5.4% (inactive)
CCOC(=O)c1c(N)sc(C(N)=O)c1C	-5.6% (inactive)
CC(=O)N(C)c1nnc(-c2ccccn2)s1	-0.7% (inactive)
CC1(C)CC(N2CCCC2)=CC(=[N+]2CCCCCC2)C1	62.8% (active)
COC(=O)CCSc1cc(NCCOC(C)=O)c([N+](=O)[O-])c2nonc12	4.9% (inactive)
O=C(c1cnn(-c2ccccc2)c1)c1ccccc1O	19.7% (inactive)
COc1cc(NC(c2ccccc2)c2ccccc2)cc(OC)c1OC	62.4% (active)
CCCCOc1ccc(C(=O)N/N=C/c2ccc(OCCN3CCCCC3)c(OC)c2)cc1	5.7% (inactive)

Compound	inhibition
COc1cc(/C=N/Nc2ccccn2)ccc1OCC(C)C	-6.3% (inactive)
Cc1cccc(NC(=S)N(CCCN2CCOCC2)Cc2ccccn2)c1	-1.4% (inactive)
CCOC(=O)Cc1csc(-n2sc3ccccc3c2=O)n1	98.9% (active)
COc1ccc(C(=O)CCC(C)(C)[N+](=O)[O-])cc1	-6.3% (inactive)
COc1ccccc1NC(=O)c1ccc(NS(=O)(=O)c2ccc(F)c(F)c2F)cc1	-19.3% (inactive)
COc1ccc(S(=O)(=O)N2Cc3ccccc3CC2C(=O)O)cc1OC (configuration not stated)	-6.9% (inactive)
COc1ccc(N2CCC(CNC(=O)Nc3ccc(C)c(C)c3)C2)cc1 (configuration not stated)	43.1% (inactive)
CC(C)(C)NC(=O)NC(=O)COC(=O)Cc1coc2ccc3ccccc3c12	25.3% (inactive)
COC(=O)[C@@]1(Cc2ccc(OC)cc2)[C@H]2c3cc(C(=O)N4CCCC4)n(Cc4ccc(C)o4)c3C[C@H]2CN1C(=O)c1ccccc1	9.2% (inactive)
O=C(NCc1ccncc1)c1cncc(Br)c1	2% (inactive)
CCOC(=O)C1CCCN(c2cc(NCCCO)c([N+](=O)[O-])c3nonc23)C1 (configuration not stated)	32.9% (inactive)
Cc1ccc(CCNc2ccccc2C)cn1	-6.3% (inactive)
c1ccc(-c2nnc3sc(CN4CCC5(CC4)OCCO5)cn23)cc1	10.9% (inactive)
Cc1ccc(C)c(C(=O)NC2CC(C)(C)NC(C)(C)C2)c1	2.7% (inactive)
COc1cccc(NC(=O)c2cccnc2)c1	8.6% (inactive)
COC(=O)/C=C1\SC(=NC(=O)c2ccc(C)cc2)NC1=O	3.6% (inactive)
COc1cc(NC(=S)Nc2cccnc2)cc(OC)c1	55.4% (active)
COc1ccc(CCNC(=O)CSc2ccc3ccccc3c2)cc1OC	1.7% (inactive)
Fc1ccc(C2=CC(c3ccco3)n3ncnc3N2)cc1 (configuration not stated)	-42.5% (inactive)
Cc1ccc(NS(=O)(=O)c2cc(NC(=O)c3ccc4c(c3)NC(=O)CS4)ccc2Cl)c(C)c1	59.3% (active)
COc1cc(C(=S)N2CCN(c3cccc(Cl)c3)CC2)ccc1O	58.8% (active)
COCCN=C1Sc2nc3c(C)cccc3cc2CN1Cc1ccco1	51% (active)
CCCOc1ccc(C2/C(=C(/O)c3ccc(F)cc3)C(=O)C(=O)N2CCCN(C)C)cc1 (configuration not stated)	16.2% (inactive)
COc1ccc2c(C)c(Cl)c(=O)oc2c1	3.5% (inactive)
Clc1ccc(CSc2ncn[nH]2)cc1	7.1% (inactive)

Compound	inhibition
Cc1c(-c2ccccc2)[n+](=O)c(-c2ccc(Cl)cc2)c(C)n1[O-]	4.1% (inactive)
Cc1cc(NC(=O)CSc2nnc(NC(=O)C3CC(=O)N(c4ccccc4)C3)s2)no1 (configuration not stated)	-9.8% (inactive)
CCOC(=O)N1CCN(S(=O)(=O)Cc2ccccc2)CC1	104% (active)
Oc1c(C=Nc2cccc3nsnc23)ccc2ccccc12	70.7% (active)
O=C1Nc2ccccc2C12Nc1ccccc1S2 (configuration not stated)	58.7% (active)
Cc1ccc(S(=O)(=O)N2CCCC(C(=O)NCc3cccnc3)C2)cc1Cl (configuration not stated)	12.2% (inactive)
O=C(Nc1ccc(S(=O)(=O)Nc2nccs2)cc1)c1cc(-c2ccccn2)nc2ccccc12	-1.4% (inactive)
Nn1cnnc1N/N=C\c1ccc(-c2ccccc2[N+](=O)[O-])o1	82.5% (active)
CC1(C)CC(=S)Nc2ccccc2S1	41.8% (inactive)
Nc1ccn(Cc2ccc(F)cc2)n1	-1.5% (inactive)
O=C(NN=C1CCCC1)c1sc2ccccc2c1Cl	-19.6% (inactive)
C/C=C(\C)C(=O)NCCN1C2=NC[C@H](C(C)C)N2C[C@H]1Cc1ccc(O)cc1	1.5% (inactive)
CCOc1cc(/C=C2/C(=O)N(c3ccccc3)N=C2C)ccc1OC(=O)c1cccs1	13.1% (inactive)
COc1ccccc1C(OC(=O)c1cccs1)C(=O)NCc1ccco1 (configuration not stated)	-1.9% (inactive)
COc1ccc(OC)c(-c2nnc(NC(=O)C(C)Sc3nncn3C)s2)c1 (configuration not stated)	97.9% (active)
Cn1c(SCC(=O)N2CCOCC2)nnc1-c1cccc(NC(=O)c2ccccc2F)c1	2.1% (inactive)
CC(C)[C@H](NC(=O)c1ccccc1)C(=O)OCC(=O)N1CCN(C(=O)c2ccco2)CC1	-11.4% (inactive)
Cc1ccc(/C=C2/SC(=S)N(CCCC(=O)Nc3ccc(O)cc3)C2=O)cc1	22.7% (inactive)
CC[n+]1ccccc1/C=C/Nc1ccccc1	62% (active)
COc1ccc(F)cc1C(=O)C1CCCN(Cc2ccc(Oc3ncccn3)cc2)C1 (configuration not stated)	-3.3% (inactive)
S=C(c1ccc(-c2ccccc2Cl)o1)N1CCCCC1	10.9% (inactive)
CCC(NC(C)C)C(O)c1ccc(O)c2[nH]c(=O)ccc12 (configuration not stated)	4.3% (inactive)
